The values below come from PubChem BioAssay (NCI).

Holding throughout (assay): NCI-60 one-dose screen, 48 h (100 = growth as untreated, 0 = no growth, -100 = all killed)
What all share (settings): 10 µM unless noted

The subject of assay [1] is SK-MEL-2 melanoma.
The subject of assay [2] is EKVX NSCLC.
Assay [3] concerns SN12C renal.
For assay [4], the system named is UO-31 renal.
For assay [5], the system named is TK-10 renal.
The subject of assay [6] is ACHN renal.
In assay [7] the test system is CAKI-1 renal.
In assay [8] the test system is A498 renal.
The test system of assay [9] is CCRF-CEM leukemia.
Assay [10] has as its system MOLT-4 leukemia.

This is part of a sample that, as a whole, favours compounds with a hit. Of some 83,000 tested, about 20% had one in any assay.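 The test compound was applied at a single concentration to cells in 96-well plates for 48 hours, and percent growth was recorded.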 Values without a mark were called inactive. Active and inactive are the calls of the source. The calls were made as follows: active = growth percent below 10; inactive = the rest.

As for `Cc1ccccc1NC(=O)Nc1nc2ccc([N+](=O)[O-])cc2s1`, the growth in assay [1] is -9.75% (active); in assay [2], 10.3%; in assay [3] it was 6.76% (active); in [4], 9.02% (active); in [5] it was 12.2%; in assay [6], 3.8% (active). For the same compound, the growth is -19.4% (active) in assay [7], -24.7% (active) in [8], 16.2% in [9] and 12.5% in assay [10].

Regarding `Cc1ccc2c(n1)C(=O)C(Cl)=C(Nc1ccc(C(F)(F)F)cc1)C2=O`, the growth was 103% in assay [1]; 77.2% in [2]; 91.8% in assay [3]; -85.2% (active) in [4]; 85.4% in [5]; -98.4% (active) in [6]. In addition, the growth was 44.4% in assay [7], 79% in assay [8], 2.47% (active) in assay [9] and 8.71% (active) in assay [10].

For the compound `Cc1ccc(-c2csc(N/N=C/c3cccs3)n2)cc1`, the growth was 111% in [1]; 65.2% in [2]; 100% in [3]; 75.1% in [4]; 151% in assay [5]; 90.4% in [6]. The growth is 87.4% in assay [7], 116% in assay [8], 91.9% in assay [9] and 86.7% in assay [10].

As for `O=C(COc1ccc(/C=C2\C(=O)Nc3cc(Cl)ccc32)cc1)Nc1ccc(Cl)cc1`, the growth in [1] was 95.6%; in [2], 78.2%; in [3], 78.9%; in assay [4], 46.5%; in assay [5] it was 127%; in assay [6], 57.8%. The growth in assay [7] was 55.4%; in assay [8], 102%; in assay [9] it was 48.9%; in assay [10] it was 50.1%.

Turning to `N#Cc1c(-c2cccs2)cc(-c2cnccn2)nc1SCC(=O)N/N=C/c1ccncc1`, the growth was 121% in assay [1]; 99% in [2]; 110% in [3]; 88.4% in [4]; 128% in assay [5]; 109% in [6]. For the same compound, the growth in [7] is 95.9%; in [8], 116%; in assay [9], 103%; in [10] it was 117%.

With `O=C(CSc1nc2ccccc2c(=O)n1-c1ccc(Cl)c(Cl)c1)Nc1ccc(S(=O)(=O)Nc2ccc(Cl)nn2)cc1`, the growth in assay [1] is 103%; in [2], 94.5%; in assay [3], 96.4%; in [4], 79.8%; in assay [5], 118%; in assay [6] it was 95.3%. The growth in assay [7] was 82.1%; in assay [8], 103%; in assay [9] it was 97%; in [10] it was 97.2%.

Take `Nc1cc(C(=O)N/N=C\c2ccc(OC(F)F)c(OC3CCCC3)c2)nn1CC(O)c1ccccc1` (stereo not given): the growth in assay [1] was 101%; in [2], 104%; in [3] it was 105%; in [4], 76.5%; in assay [5] it was 112%; in assay [6], 105%. The growth was 81.9% in assay [7], 100% in [8], 92.3% in [9] and 78.5% in assay [10].

In the case of `N#Cc1cnc2ccc(-c3cnc4n[nH]nc4c3)cc2c1N1CCc2cc(F)c(Cl)cc21`, the growth in assay [1] is -22.6% (active); in [2], 3.17% (active); in assay [3] it was 14.8%; in assay [4], 2.18% (active); in [5], -11.4% (active); in assay [6], 13.6%. Further, the growth was 6.12% (active) in assay [7], -11.8% (active) in assay [8], 10.6% in assay [9] and -1.31% (active) in assay [10].

As to `C#Cc1nc(/C=C/CCCCCCC(=O)NO)cs1`, the growth is 96.1% in [1]; 89.5% in assay [2]; 90.3% in assay [3]; -93.1% (active) in assay [4]; 31.6% in [5]; -39.1% (active) in [6]. Also, the growth was -11.4% (active) in [7], 73.9% in assay [8], -39.3% (active) in assay [9] and -14% (active) in assay [10].

As for `COc1ccc(OC)c(CCn2cncc2-c2c[nH]c3ccc(Cl)cc23)c1`, the growth was 19% in assay [1]; 37.5% in assay [2]; 63.6% in assay [3]; 46.6% in assay [4]; 50.7% in [5]; 60.5% in assay [6]. Further, the growth in assay [7] is 31.3%; in assay [8], 44.8%; in assay [9], 49.4%; in [10], 25%.

For `CCCCCN1C(=O)/C(=c2\sc3n(c2=O)C2C(NN=3)N(CC)C(=O)N2CC)c2cccc(C)c21` (stereo not given), the growth in assay [1] is 97.1%; in assay [2] it was 56.2%; in assay [3], 74.3%; in assay [4], 62.7%; in [5] it was 96.5%; in assay [6], 43.9%. For the same compound, the growth in assay [7] was 41.3%; in assay [8], 12%; in [9] it was 30.6%; in assay [10] it was 53.1%.

Take `CC1=C(C)C(=O)C(Nc2cccc(C(F)(F)F)c2)=C(Br)C1=O`: the growth in assay [1] is 104%; in assay [2], 72.9%; in assay [3] it was 97.1%; in assay [4], 79.1%; in [5] it was 157%; in assay [6] it was 72.3%. The growth in [7] is 94.3%; in [8], 86.4%; in assay [9], -0.578% (active); in [10], -6.02% (active).

Take `NCCNC(=O)c1cccc(COc2ccccc2NC(=O)c2cc(Cl)c(Cl)[nH]2)c1`: the growth was 106% in [1]; 94.4% in assay [2]; 100% in assay [3]; 92.2% in assay [4]; 94.2% in assay [5]; 100% in [6]. Moreover, the growth in assay [7] is 81.9%; in assay [8], 81.5%; in assay [9] it was 85.8%; in [10], 89.5%.
